# LASV entry inh = Lassa virus entry inhibition; Lassa virus pseudotype entry inhibition, cell reporter; Potency, µM (series often up to 37.9 µM), inactives show top-dose activity change, negative = inhibition, usual class: inhibitors; 300,000 tested, 1.2% active; AID 540256; calls by dose curve; tested in HEK293 cells; also: potency is read from the fitted curve at half-maximal effect; % is scaled to controls: 0 for no effect and ±100 for the full control effect; nearly all actives have a fitted effect of over 50% in size
# Cycloheximide cs = counter-screen for Shiga toxin inhibitors: cycloheximide protein synthesis inhibition. max response, %. cell reporter, cycloheximide protein synthesis inhibition counterscreen. 300,000 tested, 12% active; in the data active = max response mostly above about 13%, no sharp cut-off; inactive = mostly below about 14%; also: read at 38.3 µM for the half of the compounds with a filed dose; 0% is about no effect
# Shiga toxin inh = inhibitors of Shiga toxin in Vero cells; Vero cells, Shiga toxin protein synthesis inhibition reporter; 290,000 tested, 9.2% active; inhibition, % at 38.7 µM; in the data active = inhibition mostly above about 28%, no sharp cut-off; inactive = mostly below about 43%; also: 0% is about no effect
# Marburg entry inh = Marburg virus entry inhibition. Marburg virus pseudotyped entry inhibition, cell reporter. 300,000 tested, 1.8% active. Potency, µM (titrated, usually from 37.8 µM), for inactives: top-dose activity change, negative = inhibition, usual class: inhibitors; calls by dose curve; tested in HEK293 cells; also: potency is read from the fitted curve at half-maximal effect; % is scaled to controls: 0 for no effect and ±100 for the full control effect
# Active calls of the source: *; i = inactive; ? = inconclusive; . = no result shown; ! = repeats disagree; [ ] = another dose, or the depositor's remark. Only some compounds are listed: those with a hit (about 12% of all), similar ones and a draw of the others.
SMILES,LASV entry inh,Cycloheximide cs,Shiga toxin inh,Marburg entry inh
O=C(c1cc2ccccc2oc1=O)N(Cc1ccc2c(c1)OCO2)Cc1ccco1,5%,8,110*,6%
CN1C(=O)C2(OCC(CO)([N+](=O)[O-])CO2)c2ccccc21 (stereo not drawn),.,14*,51*,.
S=C(NCc1ccc(Cl)cc1)NC1CCN(Cc2ccccc2)CC1,?,-2,-4,6.3µM*
Cc1ccc(S(=O)(=O)CCC(O)c2ccc(Cl)cc2)cc1 (stereo not drawn),.,-1,2,.
COc1ccc(-c2cc(C(=O)Nc3ccc(C(N)=O)cc3)c3ccccc3n2)cc1OC,-21%,14*,45,?
CN(C)c1ccc(C=c2c3cc([N+](=O)[O-])ccc3n3c2cc(-c2ccccc2)[n+]3C)cc1,8.9µM*,.,.,?
CCN(C(=O)COC(=O)c1ccc(S(=O)(=O)N2CCCc3ccccc32)cc1)C1CCS(=O)(=O)C1 (stereo not drawn),?,3,15,-28%[46.1 µM]
COc1ccc(CCN2CC(C(=O)NCc3ccc(F)cc3)CC2=O)cc1OC (stereo not drawn),9%,2,-6,16%
O=C(Nc1ccc(F)c(Cl)c1)c1nsc(Cl)c1Cl,.,47*,82*,.
Cc1ccccc1Nc1nc(N)nc(COc2ccc(C#N)cc2)n1,-3%[46.1 µM],-6,-11,3%[46.1 µM]
CC1CCN(c2ccc(NC(=S)NC(=O)c3ccco3)cc2)CC1,0%,19*,72*,-2%
COc1ccc(C2=C(Nc3ccc(Br)c(C)c3)c3ccccc3C2=O)cc1,-5%[46.1 µM],.,.,-16%[46.1 µM]
O=C(Nc1cc(Cl)cc(Cl)c1)c1cc(S(=O)(=O)N2CCC3(CC2)OCCO3)ccc1F,17%[46.1 µM],.,.,.
COC(=O)/C=C/c1ccc(-n2ccnc2)cc1,2%,40*,38*,-5%[46.1 µM]
O=S(=O)(c1cccs1)N1CCCc2cccc(O)c21,14%,54*,80*,?
O=C(NC1CCC(O)CC1)c1cccnc1Sc1ccccc1Cl (stereo not drawn),-1%,-1,24,5%
O=C(Nc1ccncc1)c1cn(-c2ccccc2)nc1-c1cccs1,-8%,44*,67,?
O=C(Nc1ccccc1C(F)(F)F)N1CCN(C(c2ccccc2)c2ccccc2)CC1,-16%,-3,2,?
O=C(Oc1ccccc1N1C(=O)CCC1=O)c1ccco1,4%,1,-9,25%
NC(=O)c1c(NC(=O)c2ccc(F)cc2Cl)sc2c1CCC2,.,25*,31*,.
CC(C)(C)c1ccc(OCc2ccc(C(=O)N/N=C/c3ccc(O)c(O)c3)cc2)cc1,?,18*,64*,?
Cc1ccc(C(=O)N(CCN2CCCCC2)CC2CCCN(C3CCCC3)C2)s1 (stereo not drawn),?,33*,72*,8.9µM*
Cc1cc(C)n(C(=O)CCCC(=O)n2nc(C)cc2C)n1,3%,-3,-5,-1%
Cc1cc(NC(=O)c2ccc(NC(=O)C(C)C)cc2)no1,19%,32,77,?
Cc1csc(=Nc2ccccc2)n1CCCN1CCCC1=O,1%,2,15,?
SMILES,LASV entry inh,Cycloheximide cs,Shiga toxin inh,Marburg entry inh
Cc1occc1-c1nnc(SCC(=O)c2ccc(F)cc2)n1Cc1ccco1,-12%,12*,14,0%
Fc1ccc(CN2CCCN(Cc3nc(-c4ccc5c(c4)OCO5)no3)CC2)cc1,.,15*,12,.
Cn1c(C(=O)Nc2ccc(OC(F)(F)F)cc2)cc2c(=O)n3ccccc3nc21,-25%[46.1 µM],.,.,.
COCc1cc(/C=N\NC(=O)COc2ccccc2)ccc1OC,4%,-1,1,12%
CCN(C(=O)Nc1cn(CC(C)C)c(=O)c2ccccc12)c1cc(C)ccc1C,-1%[46.1 µM],.,.,.
C=CCn1c(N)c(C(=O)Nc2ccc(C)cc2)sc1=S,.,30*,15,-3%
O=C1c2ccccc2C(Nc2ccc3c(c2)OCCO3)N1Cc1ccc2c(c1)OCO2 (stereo not drawn),.,31*,62*,-3%
N#Cc1ccccc1NC(=O)c1cc(=O)c2ccccc2o1,-5%,19,59*,24%[46.1 µM]
C[C@@H]1C=CCC(=O)N[C@@H](c2ccc3ccccc3c2)[C@H](C)C=CCC(=O)N[C@@H]1c1ccc2ccccc2c1,.,.,.,2.7µM*
COc1ccc(-n2nc(C#N)c(Cl)cc2=O)cc1,?,-5,-15,3.2µM*
O=C(NC(Cc1c[nH]c2ccccc12)C(=O)N/N=C/c1cccc2ccccc12)c1cccs1 (stereo not drawn),?,1,-7,?
CCOC(=O)CC1=CC(C)(CC(=O)OCC)C(C#N)(C#N)C(N)=C1C#N (stereo not drawn),-6%,0,13,0%
Cc1ccc(NS(=O)(=O)c2ccc(Cl)nc2)c(C)c1,5%,.,.,2%
O=C1NC2C(=CC(O)C(O)C2O)c2cc3c(cc21)OCO3 (stereo not drawn),1µM*,.,.,?
O=c1c2ccccc2nnn1CSc1nnc2sc3ccccc3n12,.,38*,79*,3%
CC(C)n1nnnc1SCC(=O)Nc1ccc2c(c1)OCCO2,.,57*,117*,.
CCNC(=S)NNC(=O)c1cc(-c2cccnc2)nc2ccccc12,1%,12,4,?
CCOC(=O)c1c(C)[nH]c(C(=O)Nc2ccc(C)c(Cl)c2)c1C,6%,35*,103*,7%
CC(=O)c1cccc(NC(=O)C23CC4CC(C2)CC(n2cncn2)(C4)C3)c1,4%,5,11,3%
CC1CCC(CC(=O)O)(C(=O)O)CC1 (stereo not drawn),1%[46.1 µM],.,.,-4%[46.1 µM]
CCCC(=O)Nc1ccc(C(=O)NCc2ccccc2Cl)cc1,7%,9,14,5%
Cc1ccccc1NC(=O)c1cc2ccccc2o1,-26%[46.1 µM],37*,.,?
CC(C)CSc1nsc(N)n1,6%,31,50,15%
CCC(C)C(=O)Nc1nnc(-c2cccs2)s1 (stereo not drawn),18%,64*,59*,-4%[46.1 µM]
O=C(COC(=O)c1ccco1)NCc1ccc(F)cc1,3%[46.1 µM],-1,-10,-6%[46.1 µM]
SMILES,LASV entry inh,Cycloheximide cs,Shiga toxin inh,Marburg entry inh
Cc1ccccc1-c1noc(C23CC4CC(CC(C4)C2)C3)n1,-6%,-1,-5,-3%
Cc1cc(SCC(=O)N/N=C/c2ccco2)nc2ccccc12,14%[46.1 µM],1,19,?
COc1ccc(-c2noc(CSc3nnc(Cc4ccccc4)n3-c3ccccc3)n2)cc1OC,6.3µM*,.,.,-22%[46.1 µM]
Cc1ccc(C)c(NC(=O)C(=O)NCCc2csc(-c3cccc(F)c3)n2)c1,17%[46.1 µM],.,.,.
Cc1[nH]c2ccccc2c1/C=C(\C#N)C(=O)NC1CC1,1%[46.1 µM],55*,129*,?
CC(C)=NNc1nc(-c2ccccc2)cs1,5%,22*,66,4%
COCCN1Cc2cc(=O)n3c([nH]c4ccccc43)c2C1=N,?,22*,39,22%
COc1ccc(C(=O)Oc2ccc(C(C)=O)cc2)c(OC)c1,?,30*,56,0%
CN(Cc1ccccc1)C(=O)COc1ccc(C(C)(C)C)cc1,.,27*,57*,.
O=C(Cc1ccccc1)Nc1ccc(S(=O)(=O)N2CCCC2)cc1,-17%,15,15,23%[46.1 µM]
CC(=O)Nc1ccc(Oc2cc(NC(C)=O)cc([N+](=O)[O-])c2)cc1,-30%,9,-4,-14%[46.1 µM]
O=C(c1cccc(Cl)c1)N1CCC(=O)N(C(COCc2ccccc2)Cc2ccccc2)CC1 (stereo not drawn),4.6µM*,-6,-16,?
